Only some compounds are listed: those with a hit (about 2.3% of all), similar ones and a draw of the others.
PLC-gamma1 inh: blocks human PLC-gamma1 enzyme activity; purified PLC-gamma1, fluorogenic substrate, fluorescence; hit rate 0.84% among 370,000; inhibition, % at 12.2 µM; in the data active = inhibition above about 9.5%
UHRF1 MBD2 ctr: UHRF1 methyl-DNA binding inhibition; hit rate 0.75% among 370,000; inhibition, % at 4.4 µM; UHRF1 binding to methylated oligo, TR-FRET; in the data active = inhibition above about 21%;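 note: UHRF1 SRA domain binding a hemimethylated CpG hairpin DNA probe; 0% = median of test compound wells and 100% = reference inhibitor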
MBD2 inh: inhibitors of human MBD2 binding to methylated oligonucleotide; TR-FRET; inhibition, % at 4.4 µM; hit rate 0.31% among 370,000; in the data active = inhibition above about 13%
Target sequence (Q9UBB5 whole entry, looked up): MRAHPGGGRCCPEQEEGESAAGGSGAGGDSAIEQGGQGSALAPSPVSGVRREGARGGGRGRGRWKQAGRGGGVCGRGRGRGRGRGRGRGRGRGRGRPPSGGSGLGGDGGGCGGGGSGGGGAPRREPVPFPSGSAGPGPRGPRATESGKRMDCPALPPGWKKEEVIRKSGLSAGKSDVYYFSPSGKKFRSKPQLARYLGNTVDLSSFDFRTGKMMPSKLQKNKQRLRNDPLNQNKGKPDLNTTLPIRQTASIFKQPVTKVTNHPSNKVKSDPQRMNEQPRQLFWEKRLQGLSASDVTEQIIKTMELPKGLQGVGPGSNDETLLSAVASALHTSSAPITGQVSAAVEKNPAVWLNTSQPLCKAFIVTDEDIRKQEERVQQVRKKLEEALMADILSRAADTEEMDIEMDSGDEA
PLC-beta3 inh: PLC-beta3 (human) inhibition, primary screen. inhibition, % at 12.2 µM. hit rate 0.18% among 370,000. Purified PLC-beta3, fluorogenic substrate, fluorescence. Q01970;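 note: 0% = median of compound wells on plate and 100% = full blocker control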
LEDGF integ inh: blocks HIV-1 LEDGF/p75-dependent DNA integration; inhibition, % at 3.7 µM; AID 743269; hit rate 0.64% among 370,000; TR-FRET IN-LEDGF/p75 DNA integration, Eu/Cy5;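 active = inhibition above the screen-wide mean plus 3 SD, cut at about 13% in these data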;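 note: signal is the Cy5 over europium emission ratio at 671 and 618 nm; 0% = plate median of compound wells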
PLCg1 ctr: counter-screen for PLC-beta3 inhibitors: inhibitors of human PLC-gamma1; purified PLC-gamma1, fluorogenic substrate, fluorescence; inhibition, % at 12.3 µM; AID 743258; shares compounds with PLC-gamma1 inh; hit rate 3.1% among 3,300; in the data active = inhibition above about 9.5%
PLCbeta3 conf: human PLC-beta3 inhibition, confirmation; inhibition, % at 12.3 µM; hit rate 1% among 3,300; AID 743261; purified PLC-beta3, fluorogenic substrate fluorescence; shares compounds with PLC-gamma1 inh
Numbers without * were called inactive; . = not tested or not shown. Cut-off read from the data, not from the text of the source, unless noted: active = inhibition above about 11%; inactive = the rest.

SMILES	PLC-gamma1 inh	UHRF1 MBD2 ctr	MBD2 inh	PLC-beta3 inh	LEDGF integ inh	PLCg1 ctr	PLCbeta3 conf
CC1(C)Cc2c(sc(/N=C/N3CCCC3)c2C#N)C(C)(C)N1	19*	4	3	13*	4	-4	0
O=C(Nc1cccc2ccccc12)c1ccccc1	10*	2	-2	1	4	-71	-2
Cc1ccc(S(=O)(=O)N/N=C/c2c(F)cccc2Cl)cc1	11*	-2	-5	2	4	-8	-8
COC(=O)c1cn(C)c2ccc(S(=O)(=O)N3CCCCC3)cc2c1=O	12*	1	2	5	5	8	2
COc1ccc(-c2ccc(NS(=O)(=O)c3cccc([N+](=O)[O-])c3)cc2)nn1	13*	6	1	-2	-2	-3	-1
O=C(Nc1cccc([N+](=O)[O-])c1)c1cccc(C(=O)Nc2cccc([N+](=O)[O-])c2)c1	-2	0	1	1	3	.	.
CCOC(=O)CN(C(=O)Cn1nnc(-c2ccc(C)cc2)n1)C(CC)C(=O)NC1CCCC1 (configuration not stated)	13*	7	-5	6	6	-1	-8
COc1ccc(Cc2nnc(NC(=O)c3ccc(C)cc3)s2)cc1OC	4	3	0	-3	6	.	.
O=C(c1cc2cccc([N+](=O)[O-])c2oc1=O)N1CCOCC1	12*	6	6	-5	4	-6	0
CC(C)NC(=O)CCCn1cc([N+](=O)[O-])cn1	5	6	3	-17	7	.	.
Clc1cccc(CN2CCC(Cc3ccccc3)CC2)c1	2	0	6	3	0	.	.
CCOc1ccc(C(=O)NCCC2=CCCCC2)cc1OCC	11*	3	-5	5	3	-5	0
O=C(Nc1ccccc1)Nc1cccc(Cl)c1Cl	16*	1	1	10	4	-5	-2
CC(=O)c1cnc2sccn2c1=O	14*	2	-2	11	5	-5	-2
CCOc1ccc(N(CC(=O)NCCc2ccccc2)C(=O)c2csnn2)cc1	11*	5	1	-6	-11	3	0
Cc1ccc(S(=O)(=O)N2CCOCC2)cc1NC(=O)Cn1nnc(-c2ccccc2)n1	2	0	2	2	1	.	.
Cn1cc([N+](=O)[O-])c(C(=O)NCc2ccco2)n1	1	0	0	-3	0	.	.
CC1CCCCC1NC(=S)NC(=O)c1ccccc1Br (configuration not stated)	1	-2	-1	3	1	.	.
Cc1cc(C)cc(NC(=O)COC(=O)CCC2CCCC2)c1	0	-3	-2	-2	1	.	.
CSc1ccccc1NC(=O)Cn1c(-c2cscn2)nc2ccccc21	9.8*	3	-1	8	7	-7	0
COC(=O)[C@]12C[C@H](CC(=O)NCc3ccc(C)o3)C(=O)N(Cc3cccc4ccccc34)C1=C[C@H](C(C)C)O[C@@H]2C1CC1	5	2	-1	1	2	.	.
OC(c1ccccc1)(c1ccccc1)C1CCN(CCCNc2ccc(Cl)cc2Cl)CC1	2	-2	1	3	-2	.	.
COc1ccc(CN=C2NC(=O)CC(C(=O)Nc3cc(C)cc(C)c3)S2)cc1 (configuration not stated)	9	3	-1	17*	1	1	1
CCCNC(=O)c1ccc2c(c1)nc(C)n2-c1cccc(C)c1	13*	6	-1	4	5	4	-1
CN(C)CCCn1c(NC(=O)C2CCCCC2)nc2ccccc21	-2	-3	0	2	3	.	.
Fc1cccc(Cc2c(-c3cccc(Br)c3)nc3c(Cl)cc(C(F)(F)F)cn23)c1	-1	0	1	2	4	.	.
O=C(c1ccccc1I)N1CCC(Oc2cccnc2)CC1	0	-2	1	1	-2	.	.
C=CC[C@@H](CC(=O)N[C@@H](CO)Cc1ccccc1)C(=O)N[C@H](COC(=O)[C@H](CC=C)CC(=O)OC(C)(C)C)Cc1c[nH]c2ccccc12	6	1	2	3	-3	.	.
CCCCCCCCCCOC(=O)Cn1c(COc2ccccc2)[n+](C)c2ccccc21	9.5*	1	-6	0	3	-5	-5
CN(C)C(=O)OCC1COc2ccccc2O1 (configuration not stated)	9.9*	5	11	-1	-3	-5	-1

Screening results: PubChem BioAssay, The Scripps Research Institute Molecular Screening Center
